Most compounds without a hit are left out; they make up all but 1.4% or so of the library.
IL1B NFkB pot – enhances IL-1B driven NFkB nuclear translocation; activation, % at 2 µM; 94,000 compounds, 0.3% hits; HUVEC IL-1B NFkB p65 nuclear translocation imaging; AID 819;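 active = activation above 40%, about the mean plus 3 SD, also judged a hit on visual image review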;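 also: percent activation is computed from the nuclear over cytoplasmic p65 intensity ratio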
IL1B cytotox – HUVEC cytotoxicity counter-screen, IL-1B stimulated; cell count reduction, % at 2 µM; 94,000 compounds, 0.41% hits; HUVEC cell count loss, Hoechst imaging;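 active = cell count reduction more than 3 SD above the screen-wide mean, cut at about 70% in these data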;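 also: normalized per plate to untreated control cells as the no-loss baseline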
MRP-1 activ – activators of MRP-1 | H69AR cells + doxorubicin, viability rescue, CellTiter-Glo | viability increase, % at 10 µM | 140,000 compounds, 0.61% hits | AID 799;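 active = viability gain under doxorubicin at or above a set limit, the compound median plus 3 SD, cut at about 4.7% in these data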;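 also: MRP-1 overexpressing cells given doxorubicin 25 µM after compound pretreatment; 18-22 h compound pretreatment then 72 h with doxorubicin before readout; 0% = doxorubicin-only wells and 100% = vehicle-treated cells without doxorubicin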
MRP reversal – reverses drug resistance mediated by MRP. H69AR cells + 2 uM doxorubicin, CellTiter-Glo, 72 h. differential viability (reversal), % at 10 µM. 85,000 compounds, 0.04% hits;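 active = viability drop by adding the cancer drug above about 55%, with treated viability meeting a 40% cutoff, limit read from the data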;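 also: viability without doxorubicin minus viability with 2 µM doxorubicin for each compound; larger differential means the compound sensitizes cells more to doxorubicin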
IL1B NFkB inh – blocks IL-1B driven NFkB nuclear translocation in HUVEC cells | HUVEC IL-1B NFkB p65 nuclear translocation imaging | inhibition, % at 2 µM | 94,000 compounds, 0.43% hits;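 active = inhibition above about 30% together with a positive call from visual inspection of the well image, limit read from the data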;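 also: nuclear over cytoplasmic p65 intensity ratio measured by imaging; 0% = IL-1B stimulated DMSO wells and 100% = unstimulated DMSO wells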
sdo1 growth – restores growth of sdo1-depleted yeast. z-score at 10 µM. 140,000 compounds, 0.21% hits. S. cerevisiae sdo1-depleted JHY4D growth rescue, OD600 30 h; active compounds read high; pdr5 snq2 efflux-pump mutant strain. AID 817;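 active = z-score above 3 at both the 24 hr and the 30 hr optical density reads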;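 also: z-score against mean and SD of all compound wells on the same plate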
Starred values were filed as active, the others as inactive; nt = no result given.

SMILES	IL1B NFkB pot	IL1B cytotox	MRP-1 activ	MRP reversal	IL1B NFkB inh	sdo1 growth
CCOC(=O)/C(=C/c1c2ccccc2cc2ccccc12)NC(=O)c1ccccc1	-97	92*	-1	nt	-6	-1.2
Cc1n[nH]c(C)c1S(=O)(=O)N1CCCC(C(=O)NCc2ccccc2Cl)C1 (stereo not given)	nt	nt	-3	3	nt	-0.08
Cc1noc(C)c1CSc1nc2ccccc2c(=O)n1-c1ccc(Cl)cc1	-1	89*	-4	-42	1	-0.86
O=C(NCCCN1CCCC1)C1CCN(C(=O)c2cc3sccc3n2Cc2ccc(F)cc2)CC1	10	9	-5	4	-10	-0.33
O=C(c1nc2nc(-c3ccc(Cl)cc3)cc(C(F)(F)F)n2n1)N1CCOCC1	-31	-26	-2	1	31*	0.53
CC(C)CNC(=O)c1c(N)n(/N=C/c2ccccn2)c2nc3ccccc3nc12	11	-63	5.1*	35	-11	-2
CCOC(=O)CSc1nc(N)nc(C)c1Br	nt	nt	19*	4	nt	0.73
COc1cc(NC(=S)N2CCN(C(=O)C3CCCO3)CC2)c(OC)cc1Cl (stereo not given)	nt	nt	-1	nt	nt	1.2
COc1ccc(C2C(C(=O)OCC3CCCO3)=C(C)NC3=C2C(=O)CC(c2ccco2)C3)cc1O (stereo not given)	9	12	-2	7	-9	0.24
Cc1cc(C)nc(SCC(=O)NC2=NC(=O)C(C)S2)n1 (stereo not given)	19	78*	1	9	-19	1.3
Cc1cc(-c2ccccc2)n(-c2ccc(C(N)=O)cc2)n1	nt	nt	-2	nt	nt	0.46
O=C(c1ccc(COc2ccc(Cl)cc2)o1)N1N=C(C(F)F)CC1(O)C(F)F (stereo not given)	nt	nt	5.6*	nt	nt	-2.2
O=C(Cn1cnc([N+](=O)[O-])c1)NC1CCCC1	nt	nt	0	nt	nt	0.51
CNC(=O)CN(C)S(=O)(=O)c1ccc(F)cc1	44*	13	-3	1	-44	0.35
COc1ccc(NC(=O)c2ccc(C)o2)c([N+](=O)[O-])c1	nt	nt	-3	nt	nt	-0.29
O=C(CCCCn1c(=O)[nH]c2ccsc2c1=O)NCc1ccc2c(c1)OCO2	-64	33	-1	-9	64*	2
Cc1noc(/C=C/N(C)C)c1S(=O)(=O)N1CCCC(C(=O)NCc2ccc(Cl)cc2)C1 (stereo not given)	-3	-22	4.9*	11	3	1.4
COc1ccc(-c2nnc(SC(C)C(=O)Nc3cccc(Cl)c3)o2)cc1 (stereo not given)	12	-15	5.8*	-2	-12	-0.38
CCOC(=O)CSc1nnc(Cc2ccccc2)n1CC1CCCO1 (stereo not given)	52*	14	0	-4	-52	0.4
O=C(NCc1ccc(Cl)cc1)c1cnn2ccccc12	1	8	1	21	-1	-0.14
OC(COCCOc1ccc(Br)cc1)CN1CCCCC1 (stereo not given)	nt	nt	-1	nt	nt	0.46
O=C(CSc1ncn[nH]1)N1N=C2/C(=C/c3ccco3)CCCC2C1c1ccco1 (stereo not given)	20	10	8.4*	-6	-20	-1
CC(=O)N/C(=C/c1ccc2c(c1)OCO2)C(=O)NCC(=O)O	nt	nt	-1	nt	nt	0.18
c1ccc2oc(-c3ccc4nc[nH]c4c3)nc2c1	-52	-31	-2	2	52*	1.6
C/C(=C\c1ccccc1)CN1CCC(C(=O)N2CCC(C)CC2)CC1	46*	-15	-2	18	-46	0.04
SMILES	IL1B NFkB pot	IL1B cytotox	MRP-1 activ	MRP reversal	IL1B NFkB inh	sdo1 growth
COc1ccc(CN(C)CC(=O)Nc2ccc(Cl)cc2C(F)(F)F)c(OC)c1	nt	nt	-4	nt	nt	-0.29
Cc1ccc(CCNC(=O)Cn2cccc2)cc1	-98	88*	0	-11	98*	-0.2
O=C(NCCc1nc2ccccc2[nH]1)c1ccc(F)cc1	13	92*	-1	-18	-13	0.35
COc1ccccc1C1CC(c2ccc(Cl)cc2Cl)Nc2nc(N)nn21 (stereo not given)	9	-39	5.6*	6	-9	0.78
CC(=O)N/C(=N\OCc1ccccc1Cl)c1nonc1NC(C)=O	nt	nt	-2	nt	nt	-0.19
CCOC(=O)CSc1cc(CS(=O)(=O)c2ccccc2)nc(-c2ccccc2)n1	11	83*	-3	nt	-11	-0.36
COc1c(C)cc(Br)cc1C(=O)O	2	90*	-1	11	-2	0.51
Cn1c(=O)c2c(nc(NC3CCCCC3)n2CC(O)COc2ccccc2)n(C)c1=O (stereo not given)	7	13	-5	47	-7	-0.9
COc1ccc(NC(=O)N2CCC(n3nnc4cc(C)ccc43)CC2)cc1	-11	-25	-1	11	11	0.93
COc1ccc(C2CC(c3ccc(OC)cc3)n3nc(N)nc3N2)cc1 (stereo not given)	nt	nt	nt	-4	nt	nt
CCOC(=O)C(C(=O)NCc1ccc(F)cc1)c1ncc(C(F)(F)F)cc1Cl (stereo not given)	-19	86*	-4	nt	20	0.62
CCCCS(=O)(=O)/C=C\C=C/S(=O)(=O)CCCC	-95	58	-3	-1	95*	-2.8
Cc1nn(C)cc1C(C(=O)NC1CCCCC1)N(C(=O)Cc1cccs1)c1ccc(Cl)cc1 (stereo not given)	nt	nt	-3	nt	nt	0.37
Cc1ccc(N=Nc2c(N)[nH]n3c(=O)cc(-c4ccccc4)nc23)cc1	9	-17	6.0*	nt	-9	2
CSc1nc2sc3c(c2c(=O)n1C)CCC(C)C3 (stereo not given)	2	-30	-2	-13	-2	-0.59
CC(C)CC(=O)CN1C(=O)C2(OCCO2)c2ccccc21	12	77*	-1	2	-12	0.47
CCCCSc1nnc(CNC(=O)C23CC4CC(CC(C4)C2)C3)n1Cc1ccccc1	nt	nt	-2	nt	nt	-0.41
COc1ccccc1N1CCN(C(=O)c2cc(-c3ccc(C)cc3)on2)CC1	2	-13	3	15	-2	0.09
Cc1cc(Nc2ccc3c(c2)OCCO3)c2cc(Cl)ccc2n1	nt	nt	-4	nt	nt	-0.2
CCOC(=O)n1n[n+]([O-])c2ccccc21	nt	nt	-1	nt	nt	1.4
CCC(Sc1nc2ccccc2s1)C(=O)Nc1nnc(C)s1 (stereo not given)	11	-13	10*	nt	-11	-1.2
Cc1ccc(-c2cccc(OC(=O)c3ccccc3F)c2)cc1	3	11	1	nt	-3	0.38
CCc1nnc(NC(=O)CCC(=O)N2CCN(CCc3ccccc3)CC2)s1	nt	nt	-1	-4	nt	-0.26
CC(Sc1nc2ccccc2s1)C(=O)Nc1nnc(C(C)C)s1 (stereo not given)	23	0	-1	-2	-23	-0.17
